Assay results from PubChem BioAssay AID1159580 (chemical genetic matrix, 2015).
Among all 5,500 compounds or so, about 2,000 (36%) were called active. Roughly 18% stayed inconclusive and do not appear here. Rule as the data show it: active = normalized growth mostly below about 0.91 (no sharp cut-off); inconclusive = no clear call, values can overlap the other calls; inactive = mostly above about 0.92. The list shows a part of the results.

Test: chemical genetic growth profiling, strain panel (AID 1159580);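 also: tested at 20 µM; growth read once vehicle control cultures reached saturation at 30 °C; 1 = growth at the plate median or of vehicle wells; lower values mean less growth of the strain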
Conditions: S. cerevisiae deletion strains, growth OD
[1] = locus YAL013W, strain DEP1, active compounds read low
[2] = locus YBR229C, strain ROT2, active compounds read low
[3] = locus YDL101C, strain DUN1, active compounds read low
[4] = locus YDR150W, strain NUM1, active compounds read low
[5] = locus YEL061C, strain CIN8, active compounds read low
[6] = locus YHR030C, strain SLT2, active compounds read low
[7] = locus YJR043C, strain POL32, active compounds read low
[8] = locus YJR075W, strain HOC1, active compounds read low
[9] = locus YLR039C, strain RIC1, active compounds read low
[10] = locus YLR262C, strain YPT6, active compounds read low
[11] = locus YMR263W, strain SAP30, active compounds read low
[12] = locus YMR307W, strain GAS1, active compounds read low
[13] = locus YNL322C, strain KRE1, active compounds read low
[14] = locus YPL055C, strain LGE1, active compounds read low

Measured: normalized growth

O=C(CSc1ccc(C(F)(F)F)cn1)N1CCc2c([nH]c3ccccc23)C1C(F)(F)F (stereo not given)
inactive: [1] 1 | [2] 0.995 | locus YCL061C, strain MRC1, active compounds read low 1.01 | [3] 1 | [4] 1.02 | [5] 0.959 | locus YGR078C, strain PAC10, active compounds read low 0.984 | [6] 1.01 | locus YHR087W, strain rtc3, active compounds read low 0.974 | locus YJL187C, strain SWE1, active compounds read low 1.02 | [7] 1.01 | [8] 0.965 | [9] 0.999 | locus YLR058C, strain SHM2 (second series), active compounds read low 1.01 | locus YLR085C, strain ARP6, active compounds read low 1 | [10] 0.982 | locus YML094W, strain GIM5, active compounds read low 0.997 | locus YMR219W, strain ESC1, active compounds read low 1.01 | [11] 1.01 | [12] 0.935 | locus YNL153C, strain GIM3, active compounds read low 0.998 | locus YNL298W, strain CLA4 (second series), active compounds read low 1.01 | [13] 0.991 | locus YNR030W, strain Alg12, active compounds read low 0.916 | locus YOL006C, strain TOP1, active compounds read low 1.08 | [14] 0.954 | locus YPL241C, strain CIN2, active compounds read low 0.936 | locus YPR135W, strain CTF4, active compounds read low 0.907

O=C(O)C1C(O)CCC2CN3CCc4c([nH]c5ccccc45)C3CC21 (stereo not given)
inactive: [1] 1.03 | locus YBR021W, strain FUR4, active compounds read low 0.972 | [2] 1 | locus YCL029C, strain bik1, active compounds read low 1.03 | locus YDL035C, strain GPR1, active compounds read low 1 | locus YDL074C, strain BRE1, active compounds read low 1.02 | [3] 1.02 | locus YDL185W, strain tfp1, active compounds read low 1.01 | locus YDL192W, strain arf1, active compounds read low 1 | locus YDR101C, strain arx1, active compounds read low 1.01 | [4] 1.01 | locus YDR162C, strain NBP2, active compounds read low 1.03 | locus YDR318W, strain mcm21, active compounds read low 1 | locus YDR388W, active compounds read low 1.01 | locus YDR502C, strain sam2, active compounds read low 1.02 | [5] 1.01 | locus YER110C, active compounds read low 1.02 | locus YER155C, strain BEM2, active compounds read low 1.02 | locus YER167W, strain BCK2, active compounds read low 1.02 | locus YGL078C, strain dbp3, active compounds read low 1.01 | locus YGL086W, strain mad1, active compounds read low 1.02 | locus YGL248W, strain PDE1, active compounds read low 1.01 | locus YGR135W, strain pre9, active compounds read low 0.996 | locus YGR252W, strain gcn5, active compounds read low 0.951 | [6] 1.01 | locus YHR079C, strain IRE1 (second series), active compounds read low 1.01 | locus YHR094C, strain hxt1, active compounds read low 1.02 | locus YHR129C, strain ARP1, active compounds read low 1.01 | locus YHR200W, strain rpn10, active compounds read low 1.02 | locus YIL066C, strain RNR3, active compounds read low 1.01 | locus YIL073C, strain SPO22, active compounds read low 0.988 | locus YIL125W, strain kgd1, active compounds read low 1.01 | locus YIR030C, strain dcg1, active compounds read low 1.01 | locus YJL095W, strain BCK1, active compounds read low 1.03 | locus YJL134W, strain LCB3, active compounds read low 1.02 | locus YJL168C, strain set2, active compounds read low 1.01 | locus YJL187C, strain SWE1 (second series), active compounds read low 1.01 | [7] 1.02 | [8] 1.04 | locus YKL009W, strain mrt4, active compounds read low 1.03 | locus YKL068W, active compounds read low 1.01 | locus YKL085W, strain MDH1 (second series), active compounds read low 0.998 | locus YKL085W, strain MDH1, active compounds read low 0.998 | locus YKR001C, strain vps1, active compounds read low 1.01 | [9] 1.06 | locus YLR058C, strain SHM2, active compounds read low 1.01 | locus YLR102C, strain apc9, active compounds read low 1.02 | [10] 1.06 | locus YLR268W, strain sec22, active compounds read low 1.03 | locus YLR330W, strain CHS5, active compounds read low 1.01 | locus YLR342W, strain FKS1 (second series), active compounds read low 1.05 | locus YLR371W, strain rom2, active compounds read low 1.02 | locus YLR418C, strain cdc73, active compounds read low 0.986 | locus YML016C, strain PPZ1, active compounds read low 1.01 | locus YML032C, strain rad52, active compounds read low 1.01 | locus YML124C, strain tub3, active compounds read low 1.01 | locus YMR078C, strain ctf18, active compounds read low 1.01 | locus YMR223W, strain ubp8, active compounds read low 0.988 | [11] 1.03 | [12] 1.02 | locus YNL067W, strain RPL9B, active compounds read low 1.03 | locus YNL233W, strain BNI4, active compounds read low 1.02 | locus YNL250W, strain rad50, active compounds read low 1.02 | locus YNL271C, strain bni1, active compounds read low 1.01 | locus YNL298W, strain CLA4, active compounds read low 1.02 | locus YNL307C, strain MCK1, active compounds read low 1.02 | [13] 1.01 | locus YNR052C, strain pop2, active compounds read low 1 | locus YOL012C, strain htz1 1.58 | locus YOL147C, strain pex11, active compounds read low 1.02 | locus YOR061W, strain CKA2, active compounds read low 1.01 | locus YOR069W, strain VPS5, active compounds read low 1.01 | locus YOR136W, strain idh2, active compounds read low 1.02 | locus YOR144C, strain elg1, active compounds read low 1.01 | locus YOR184W, strain ser1, active compounds read low 1.03 | locus YOR316C, strain cot1, active compounds read low 1.02 | [14] 1.03 | locus YPR119W, strain clb2, active compounds read low 1.01 | locus YPR141C, strain kar3, active compounds read low 1.01 | locus YPR163C, strain tif3, active compounds read low 1.01 | locus YPR167C, strain met16, active compounds read low 0.999 | strain wtn01, active compounds read low 1.02
